Laboratory results from PubChem BioAssay (Tox21).
Inconclusive results are not listed. Entries that show only a call come without a potency. Activity calls are given as the source filed them. Unless noted, the call rests on the fitted dose curve.

Experiments:
[1] = Nuclear factor erythroid 2-related factor 2/antioxidant responsive element (Nrf2/ARE) small molecule agonists: qHTS cell viability counter screen in human keratinocytes (AID 1919968; active means well fitted curve in the direction sought with a large enough effect in the repeat runs; an effect the other way counts as inactive or inconclusive; further: nearly all actives have a fitted effect of over 55% in size; further: potency means the concentration at half of the fitted maximal effect)
Outline: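 Fluorescence read-out from CellTiter-Fluor after 1 h at 37 C. Wells held HaCaT-derived ARE-luciferase reporter cells (1,500/well) treated 23 h with DMSO-dissolved compounds. Run in the same wells as the luciferase agonist read.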

[2] = Nuclear factor erythroid 2-related factor 2/antioxidant responsive element (Nrf2/ARE) small molecule agonists: luciferase reporter gene qHTS assay in human keratinocytes (AID 1919969); further: nearly all actives have a fitted effect of over 35% in size; further: potency means the concentration at half of the fitted maximal effect
[3] = molecular target: Gonadotropin-releasing hormone receptor (Homo sapiens) (UniProt P30968); experiment: Human gonadotropin-releasing hormone receptor (GnRHR) small molecule agonists, calcium flux assay in GnRHR-HEK293 cells (AID 1920063); further: nearly all actives have a fitted effect of over 35% in size
Outline: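 Calcium-dye fluorescence, Ex/Em=480/540, recorded every 1 sec over 3 min after compound addition to GnRHR-HEK293 cells. Cells had been seeded 18 hours earlier and dye-loaded for 1 hour at 37 C. Fifteen concentrations, triplicates.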

[4] = molecular target: KiSS-1 receptor (Homo sapiens) (UniProt Q969F8); experiment: Human kisspeptin (KISS1R) small molecule agonists, calcium flux assay in KISS1R-HEK293 cells (AID 1920064; active means well fitted curve in the direction sought with a large enough effect in the repeat runs; an effect the other way counts as inactive or inconclusive)
Outline: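 Calcium flux read-out: kinetic fluorescence at Ex/Em=480/540, 1 s intervals over 3 min, after pin-tool compound addition to dye-loaded KISS1R-HEK293 cells. Fifteen concentrations, triplicates.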

[5] = G protein-coupled receptor (GPCR) small molecule agonists, calcium flux assay: HEK293 wild type cell line counter screen (AID 1920065)
Outline: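 Agonist mode; 18 h seeding at 37 C, 1 h dye load at 37 C; compounds pinned from DMSO, ATP as positive control; kinetic fluorescence 480/540 nm, 3 min, 1 s reads; 15 concentrations, triplicate.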

[6] = p53 small molecule agonists, cell-based qHTS assay with human liver microsomes: qHTS cell viability counter screen (AID 1963579); further: nearly all actives have a fitted effect of over 45% in size
Outline: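 In this multiplexed counter screen, the reporter plates were subsequently treated with CellTiter-Glo so that cell viability, reflected by luminescence, could be recorded for p53RE-bla cells dosed 16 h with compounds under microsomal activation (HLM and NADPH).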

[7] = p53 small molecule agonists, cell-based qHTS assay with rat liver microsomes: qHTS cell viability counter screen (AID 1963580); further: nearly all actives have a fitted effect of over 45% in size
Outline: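 After the beta-lactamase ratio was read, CellTiter-Glo was added to the same wells and luminescence measured at 30 min; cells had been treated 16 h at 37 C with compounds, rat liver microsomes and NADPH (0.5 mg/mL final each).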

[8] = p53 small molecule agonists, cell-based qHTS assay: qHTS cell viability counter screen (AID 1963581); further: nearly all actives have a fitted effect of over 45% in size
Outline: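 Cytotoxicity read-out: ATP-based luminescence (CellTiter-Glo, 30 min RT) measured in the same wells as the p53 reporter assay, HCT-116 p53RE-bla cells, 16 h compound exposure at 37 C.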

[9] = molecular target: 5-hydroxytryptamine receptor 2A (Homo sapiens) (UniProt P28223); experiment: 5-hydroxytryptamine receptor 2A (HTR2A) small molecule agonists, cell-based qHTS assay (AID 1963587); further: nearly all actives have a fitted effect of over 30% in size
Outline: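 CHO cells stably expressing human HTR2A, plated 18 h, loaded with calcium dye 1 h at 37 C. Agonist mode: compounds added and intracellular calcium fluorescence recorded kinetically for 2 min at 1 sec intervals.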

[10] = molecular target: Muscarinic acetylcholine receptor M1 (Homo sapiens) (UniProt P11229); experiment: Cholinergic receptor muscarinic 1 (CHRM1) small molecule antagonists, cell-based qHTS assay (AID 1963588); further: nearly all actives have a fitted effect of over 40% in size; further: potency means the concentration at half of the fitted maximal effect
Outline: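 Compounds were tested at 15 concentrations in three independent runs. Dye-loaded CHRM1-CHO cells were exposed 5 min at room temperature before stimulation by acetylcholine added at 50nM. Intracellular calcium was read kinetically on FDSS for 3 min.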

[11] = molecular target: Muscarinic acetylcholine receptor M1 (Homo sapiens) (UniProt P11229); experiment: Cholinergic receptor muscarinic 1 (CHRM1) small molecule agonists, cell-based qHTS assay (AID 1963589); further: nearly all actives have a fitted effect of over 35% in size
Outline: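 Calcium flux read-out: kinetic fluorescence at 1 sec intervals after pin-tool compound addition to dye-loaded CHRM1-CHO cells (human M1). Agonist mode; 15 concentrations tested in triplicate independent runs.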

[12] = cAMP Responsive Elements (CRE) small molecule agonists, cell-based qHTS assay (AID 1963590)
Outline: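 Beta-lactamase reporter readout: LiveBLAzer B/G FRET substrate, 2 h at room temperature, added after 3 h compound treatment of CRE-bla HEK 293T cells at 37 C/5% CO2.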

[13] = cAMP Responsive Elements (CRE) small molecule antagonists, cell-based qHTS assay (AID 1963591; active means well fitted inhibition curve with a large enough effect in the signal ratio in the repeat runs, not every such curve was filed as active; the % refers to the signal ratio)
Outline: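 HEK293T CRE-bla; 18 h preincubation; compound pin-transfer; NKH477 0.25 uM final, 3 h, 37 C; LiveBLAzer FRET substrate 2 h RT.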

[14] = molecular target: Beta-2 adrenergic receptor (Homo sapiens) (UniProt P07550); experiment: Adrenergic beta2 receptor (ADRB2) small molecule agonists, cell-based qHTS assay (AID 1963593);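 further: CHO cells stably overexpressing human ADRB2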
Outline: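 CHO cells stably over-expressing ADRB2 were plated overnight at 37C, then dosed with compounds plus a stimulation mix containing 100uM IBMX and 25uM Ro-20-1724 for 0.5hr at room temperature. cAMP was measured by HTRF competition, 1hr.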

[15] = molecular target: D(2) dopamine receptor (Homo sapiens) (UniProt P14416); experiment: Dopamine D2 receptor (DRD2) small molecule agonists, cell-based qHTS assay (AID 1963594); further: nearly all actives have a fitted effect of over 35% in size
Outline: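 HEK293 cells stably expressing human DRD2, pre-treated with PDE inhibitor Ro20-1724 (0.1 mM final) and compound 10 min at room temperature, then stimulated with NKH477 (200nM […]) for 30 min. cAMP read by HTRF (665/620 nm).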

[16] = molecular target: D(2) dopamine receptor (Homo sapiens) (UniProt P14416); experiment: Dopamine D2 receptor (DRD2) small molecule antagonists, cell-based qHTS assay (AID 1963595; active means well fitted inhibition curve with a large enough effect in the signal ratio in the repeat runs, with a control signal flat; the % refers to the signal ratio; further: potency means the concentration at half of the fitted maximal effect)
Outline: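 HEK293 cells stably expressing DRD2, preincubated with 0.1 mM Ro20-1724 and compounds 10 min, were stimulated with 200 nM NKH477 plus 12 nM quinpirole for 30 min at room temperature; cAMP measured by HTRF (665/620 nm).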

[17] = molecular target: Beta-2 adrenergic receptor (Homo sapiens) (UniProt P07550); experiment: Adrenergic beta2 receptor (ADRB2) small molecule antagonists, cell-based qHTS assay (AID 1963592); further: series mostly up to about 92 µM; nearly all actives have a fitted effect of over 50% in size
Outline: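 Assay format: CHO-ADRB2 cells, 18-20hr seeding at 37C/5% CO2, then compound plus 1nM isoproterenol agonist mix for 0.5hr RT. Homogeneous time-resolved fluorescence cAMP detection after 1hr, expressed as 665/615 nm ratio.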

[18] = molecular target: 5-hydroxytryptamine receptor 2A (Homo sapiens) (UniProt P28223); experiment: 5-hydroxytryptamine receptor 2A (HTR2A) small molecule antagonists, cell-based qHTS assay (AID 1963586); further: nearly all actives have a fitted effect of over 45% in size
Outline: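 CHO cells stably expressing human HTR2A were plated for 18 h at 37 C, then loaded with calcium dye for 1 h. Compounds were preincubated 5 min at room temperature before DOI (4 nM solution) was added. Kinetic fluorescence was read for 3 min.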

Beta-2 adrenergic receptor (Homo sapiens), sequence (P07550 whole entry, looked up): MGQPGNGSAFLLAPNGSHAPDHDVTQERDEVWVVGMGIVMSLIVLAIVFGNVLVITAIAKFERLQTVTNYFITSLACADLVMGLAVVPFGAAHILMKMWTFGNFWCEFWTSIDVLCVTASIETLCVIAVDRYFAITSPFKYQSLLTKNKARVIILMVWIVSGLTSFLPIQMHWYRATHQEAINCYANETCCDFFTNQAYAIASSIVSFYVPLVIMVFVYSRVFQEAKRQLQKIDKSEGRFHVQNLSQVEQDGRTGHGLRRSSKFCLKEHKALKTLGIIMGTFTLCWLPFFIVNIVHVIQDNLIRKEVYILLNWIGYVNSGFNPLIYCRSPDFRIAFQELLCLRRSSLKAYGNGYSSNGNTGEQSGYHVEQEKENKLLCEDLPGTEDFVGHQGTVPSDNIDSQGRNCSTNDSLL
5-hydroxytryptamine receptor 2A (Homo sapiens), sequence (P28223 whole entry, looked up): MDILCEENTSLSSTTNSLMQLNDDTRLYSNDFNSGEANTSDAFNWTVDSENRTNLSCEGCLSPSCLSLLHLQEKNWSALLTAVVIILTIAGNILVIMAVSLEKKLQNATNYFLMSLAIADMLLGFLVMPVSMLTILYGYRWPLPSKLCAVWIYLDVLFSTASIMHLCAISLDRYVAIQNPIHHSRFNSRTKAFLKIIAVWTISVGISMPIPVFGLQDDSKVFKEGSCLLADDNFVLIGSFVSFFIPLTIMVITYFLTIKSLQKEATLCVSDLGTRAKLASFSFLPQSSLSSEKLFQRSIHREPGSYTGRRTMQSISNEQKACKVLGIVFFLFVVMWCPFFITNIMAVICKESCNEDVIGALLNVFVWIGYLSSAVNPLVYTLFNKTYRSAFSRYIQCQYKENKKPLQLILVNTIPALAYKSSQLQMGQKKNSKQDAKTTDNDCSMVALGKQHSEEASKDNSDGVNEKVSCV
D(2) dopamine receptor (Homo sapiens), sequence (P14416 whole entry, looked up): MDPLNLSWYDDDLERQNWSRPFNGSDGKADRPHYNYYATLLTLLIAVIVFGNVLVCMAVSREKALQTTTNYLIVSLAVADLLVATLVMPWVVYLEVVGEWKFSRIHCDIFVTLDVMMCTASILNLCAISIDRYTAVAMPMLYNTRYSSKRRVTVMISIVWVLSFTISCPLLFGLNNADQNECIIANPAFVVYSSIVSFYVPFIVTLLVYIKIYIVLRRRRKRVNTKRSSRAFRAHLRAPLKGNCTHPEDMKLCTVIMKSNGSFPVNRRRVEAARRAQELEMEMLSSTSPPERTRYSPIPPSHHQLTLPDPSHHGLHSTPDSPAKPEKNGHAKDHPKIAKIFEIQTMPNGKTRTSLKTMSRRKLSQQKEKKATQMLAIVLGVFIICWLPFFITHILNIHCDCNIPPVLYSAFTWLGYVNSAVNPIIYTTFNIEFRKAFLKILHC
Muscarinic acetylcholine receptor M1 (Homo sapiens), sequence (P11229 whole entry, looked up): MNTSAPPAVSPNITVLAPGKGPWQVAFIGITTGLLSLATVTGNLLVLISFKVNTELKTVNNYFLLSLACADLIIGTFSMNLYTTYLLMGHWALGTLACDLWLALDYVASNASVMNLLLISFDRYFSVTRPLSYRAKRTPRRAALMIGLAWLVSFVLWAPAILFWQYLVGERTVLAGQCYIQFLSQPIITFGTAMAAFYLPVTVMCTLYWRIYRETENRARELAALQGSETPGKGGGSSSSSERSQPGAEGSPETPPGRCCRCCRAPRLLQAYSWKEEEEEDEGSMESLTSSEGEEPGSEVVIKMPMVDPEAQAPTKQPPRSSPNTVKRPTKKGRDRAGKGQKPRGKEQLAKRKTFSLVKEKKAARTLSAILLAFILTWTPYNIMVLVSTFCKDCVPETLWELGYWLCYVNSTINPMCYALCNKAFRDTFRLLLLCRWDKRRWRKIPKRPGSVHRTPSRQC
Gonadotropin-releasing hormone receptor (Homo sapiens), sequence (P30968 whole entry, looked up): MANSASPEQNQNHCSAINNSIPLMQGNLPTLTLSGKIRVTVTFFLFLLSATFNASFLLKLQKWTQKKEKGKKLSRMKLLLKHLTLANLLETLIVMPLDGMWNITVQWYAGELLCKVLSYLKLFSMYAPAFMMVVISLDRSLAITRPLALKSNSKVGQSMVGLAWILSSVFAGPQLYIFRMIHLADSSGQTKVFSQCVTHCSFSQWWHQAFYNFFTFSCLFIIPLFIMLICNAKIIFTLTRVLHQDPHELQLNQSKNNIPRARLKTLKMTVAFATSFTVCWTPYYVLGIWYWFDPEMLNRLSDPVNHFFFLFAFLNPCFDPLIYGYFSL
KiSS-1 receptor (Homo sapiens), sequence (Q969F8 whole entry, looked up): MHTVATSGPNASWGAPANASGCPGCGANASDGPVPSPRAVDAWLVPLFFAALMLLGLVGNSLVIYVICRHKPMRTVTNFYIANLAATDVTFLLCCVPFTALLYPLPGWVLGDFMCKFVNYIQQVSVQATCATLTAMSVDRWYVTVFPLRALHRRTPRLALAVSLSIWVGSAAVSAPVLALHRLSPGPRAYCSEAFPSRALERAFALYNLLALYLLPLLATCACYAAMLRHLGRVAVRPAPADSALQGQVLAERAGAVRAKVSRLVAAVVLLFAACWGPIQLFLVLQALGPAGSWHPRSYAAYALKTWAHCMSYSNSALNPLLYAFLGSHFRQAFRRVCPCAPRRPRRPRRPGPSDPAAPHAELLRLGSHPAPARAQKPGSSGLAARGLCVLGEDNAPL

Structure (SMILES) | Potency [1] | Potency [2] | Potency [3] | Potency [4] | Potency [5] | Potency [6] | Potency [7] | Potency [8] | Potency [9] | Potency [10] | Potency [11] | Potency [12] | Potency [13] | Potency [14] | Potency [15] | Potency [16] | Potency [17] | Potency [18]
CCC1Nc2cc(Cl)c(S(N)(=O)=O)cc2S(=O)(=O)N1 (centres undefined) | inactive | inactive | inactive | inactive | inactive | inactive | inactive | inactive | inactive | inactive | inactive | inactive | inactive | inactive | inactive | inactive | – | –
O=Cc1ccccc1Cl | inactive | inactive | inactive | inactive | inactive | inactive | inactive | inactive | inactive | inactive | inactive | inactive | inactive | inactive | inactive | inactive | – | –
CC(C)(C)c1cc(CCC(=O)OCC(COC(=O)CCc2cc(C(C)(C)C)c(O)c(C(C)(C)C)c2)(COC(=O)CCc2cc(C(C)(C)C)c(O)c(C(C)(C)C)c2)COC(=O)CCc2cc(C(C)(C)C)c(O)c(C(C)(C)C)c2)cc(C(C)(C)C)c1O | inactive | inactive | inactive | inactive | inactive | inactive | inactive | inactive | inactive | inactive | inactive | inactive | inactive | – | – | inactive | inactive | –
CC1CC(OC(=O)C(O)c2ccccc2)CC(C)(C)N1C (centres undefined) | inactive | inactive | inactive | inactive | inactive | inactive | inactive | inactive | inactive | 0.41 µM (active) | inactive | inactive | inactive | inactive | inactive | inactive | inactive | –
CCCCCCC#CC(=O)OC | inactive | inactive | inactive | inactive | inactive | inactive | inactive | inactive | – | – | inactive | inactive | inactive | – | inactive | inactive | inactive | inactive
Cc1ccc(S(=O)(=O)NC(=O)NC2CCCCC2)cc1 | inactive | inactive | inactive | inactive | inactive | inactive | inactive | inactive | inactive | inactive | inactive | inactive | inactive | – | inactive | inactive | inactive | –
Cc1oc(=O)oc1CN1CCN(c2cc3c(cc2F)c(=O)c(C(=O)O)c2n3C(C)S2)CC1 (centres undefined) | inactive | inactive | inactive | inactive | inactive | inactive | inactive | inactive | – | inactive | inactive | – | – | – | inactive | – | – | inactive
CN(C(=O)CN(CCO)CC(=O)N(C)C(C)(C)Cc1ccccc1)C(C)(C)Cc1ccccc1 | inactive | inactive | inactive | inactive | inactive | inactive | inactive | inactive | – | inactive | inactive | – | inactive | – | inactive | inactive | inactive | inactive
NC(N)=NS(=O)(=O)c1ccc(N)cc1 | inactive | inactive | inactive | inactive | inactive | inactive | inactive | inactive | inactive | inactive | inactive | inactive | inactive | – | inactive | – | inactive | –
CCCc1ccc(OC)cc1 | inactive | inactive | inactive | inactive | inactive | inactive | inactive | inactive | – | inactive | inactive | inactive | – | inactive | inactive | inactive | inactive | inactive
N#CSCSc1nc2ccccc2s1 | 13.7 µM (active) | 9.69 µM (active) | inactive | inactive | inactive | inactive | inactive | inactive | – | inactive | inactive | – | – | – | inactive | 54.5 µM (active) | inactive | inactive
CCC(C(=O)NC(=O)NC(C)=O)c1ccccc1 (centres undefined) | inactive | inactive | inactive | inactive | inactive | inactive | inactive | inactive | inactive | inactive | inactive | – | inactive | inactive | inactive | inactive | – | –
C=CC(=O)N1CCOCC1 | inactive | inactive | inactive | inactive | inactive | inactive | inactive | inactive | – | inactive | inactive | inactive | – | inactive | – | inactive | inactive | inactive
COc1cc(Cl)c(OC)cc1N | inactive | inactive | inactive | inactive | inactive | inactive | inactive | inactive | – | inactive | inactive | inactive | – | – | inactive | – | – | inactive
CC(C)(COC(=O)c1ccccc1)COC(=O)c1ccccc1 | inactive | inactive | inactive | inactive | inactive | inactive | inactive | inactive | inactive | – | inactive | inactive | inactive | – | inactive | inactive | inactive | –
COc1cccc2sc(N)nc12 | inactive | inactive | inactive | inactive | inactive | inactive | inactive | inactive | inactive | – | inactive | inactive | – | – | inactive | inactive | inactive | –
